According to publication PMC7862700, “An all-to-all approach to the identification of sequence-specific readers for epigenetic DNA modifications on cytosine”:

Assays:
Experiment in all cases: DAPPL (digital affinity profiling via proximity ligation, sequencing); 10 mM Tris-HCl pH 7.5, 50 mM NaCl, 1 mM DTT, 4% glycerol, room temperature, 30 min; GST-TFs on glutathione beads, 16-mer random dsDNA library, 0.1% formaldehyde crosslink after washing; high values mean tight binding
Settings in all cases: protein: recombinant; tags: N-terminal GST; dsDNA, one strand shown
FLI1 = biological target: T1, FLI1 (Homo sapiens, UniProt Q01543 1-452)
T1 sequence: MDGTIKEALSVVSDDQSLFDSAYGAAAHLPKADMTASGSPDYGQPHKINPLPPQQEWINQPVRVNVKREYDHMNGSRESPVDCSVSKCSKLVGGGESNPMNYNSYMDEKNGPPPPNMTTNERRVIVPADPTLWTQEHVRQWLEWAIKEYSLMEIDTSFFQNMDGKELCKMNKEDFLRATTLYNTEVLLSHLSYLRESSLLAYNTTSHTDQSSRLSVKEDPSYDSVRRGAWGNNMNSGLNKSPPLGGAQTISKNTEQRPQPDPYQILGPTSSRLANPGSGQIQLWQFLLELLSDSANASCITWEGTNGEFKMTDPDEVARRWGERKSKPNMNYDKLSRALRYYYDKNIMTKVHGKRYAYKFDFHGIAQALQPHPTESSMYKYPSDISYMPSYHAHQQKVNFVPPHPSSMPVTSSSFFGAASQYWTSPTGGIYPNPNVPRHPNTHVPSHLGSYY
In short: (§1)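 GST fusions of human transcription factors were expressed in yeast and captured with glutathione beads. Once given DNA barcodes and pooled alongside a tag-only sample, they were incubated for 30 min at room temperature with 200 nmole of a random double-stranded 16-mer DNA library in Tris/NaCl/DTT/glycerol buffer, then washed, crosslinked (0.1% formaldehyde), proximity-ligated, PCR-amplified and sequenced on an Illumina NextSeq500. The binding signal of each hexamer is its read frequency for a factor divided by its frequency for the tag-only sample.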

ELK1 = biological target: T2, ELK1 (Homo sapiens, UniProt P19419 1-428)
T2 sequence: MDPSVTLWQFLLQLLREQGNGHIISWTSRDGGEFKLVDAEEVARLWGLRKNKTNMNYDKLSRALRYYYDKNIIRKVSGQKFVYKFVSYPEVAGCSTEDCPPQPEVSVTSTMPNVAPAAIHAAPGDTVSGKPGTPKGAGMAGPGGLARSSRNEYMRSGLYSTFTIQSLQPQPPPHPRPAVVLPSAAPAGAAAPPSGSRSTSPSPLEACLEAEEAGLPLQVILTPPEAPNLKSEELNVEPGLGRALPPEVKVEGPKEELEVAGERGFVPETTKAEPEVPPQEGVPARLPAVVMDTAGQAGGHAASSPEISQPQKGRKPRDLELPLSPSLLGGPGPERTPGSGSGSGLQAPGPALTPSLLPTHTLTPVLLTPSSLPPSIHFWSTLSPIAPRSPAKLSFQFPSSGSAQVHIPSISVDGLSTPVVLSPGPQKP
In short: as §1

GABPA = biological target: T3, GABPA (Homo sapiens, UniProt Q06546 1-454)
T3 sequence: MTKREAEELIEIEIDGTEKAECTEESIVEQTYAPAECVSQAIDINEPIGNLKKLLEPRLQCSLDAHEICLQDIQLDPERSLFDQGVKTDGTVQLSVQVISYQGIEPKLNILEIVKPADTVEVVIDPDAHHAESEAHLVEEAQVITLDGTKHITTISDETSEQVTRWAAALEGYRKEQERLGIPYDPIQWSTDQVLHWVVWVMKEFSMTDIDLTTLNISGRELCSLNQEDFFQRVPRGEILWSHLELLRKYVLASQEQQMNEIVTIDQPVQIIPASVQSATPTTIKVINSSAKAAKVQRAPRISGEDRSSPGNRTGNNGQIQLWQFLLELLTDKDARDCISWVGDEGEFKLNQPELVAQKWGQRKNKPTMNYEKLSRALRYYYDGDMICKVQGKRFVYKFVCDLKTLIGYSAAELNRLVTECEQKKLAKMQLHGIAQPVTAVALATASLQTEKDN
In short: as §1

ERG = biological target: T4, ERG (Homo sapiens, UniProt P11308 1-479)
T4 sequence: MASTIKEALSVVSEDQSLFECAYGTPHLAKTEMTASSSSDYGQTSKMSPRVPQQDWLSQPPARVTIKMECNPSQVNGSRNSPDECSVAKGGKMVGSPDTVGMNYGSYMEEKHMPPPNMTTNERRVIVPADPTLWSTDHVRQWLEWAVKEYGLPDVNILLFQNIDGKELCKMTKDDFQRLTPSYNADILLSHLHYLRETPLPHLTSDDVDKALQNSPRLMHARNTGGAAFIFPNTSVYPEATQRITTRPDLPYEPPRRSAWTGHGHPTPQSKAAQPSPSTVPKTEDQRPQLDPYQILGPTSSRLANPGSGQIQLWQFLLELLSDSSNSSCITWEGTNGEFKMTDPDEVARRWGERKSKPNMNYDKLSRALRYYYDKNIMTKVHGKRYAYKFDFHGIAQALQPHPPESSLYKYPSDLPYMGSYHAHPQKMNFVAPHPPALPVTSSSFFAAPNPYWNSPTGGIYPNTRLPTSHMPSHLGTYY
In short: as §1

ELF1 = ELF1 (Homo sapiens, UniProt P32519 1-619)
In short: as §1

EHF = biological target: T5, EHF (Homo sapiens, UniProt Q9NZC4 1-300)
T5 sequence: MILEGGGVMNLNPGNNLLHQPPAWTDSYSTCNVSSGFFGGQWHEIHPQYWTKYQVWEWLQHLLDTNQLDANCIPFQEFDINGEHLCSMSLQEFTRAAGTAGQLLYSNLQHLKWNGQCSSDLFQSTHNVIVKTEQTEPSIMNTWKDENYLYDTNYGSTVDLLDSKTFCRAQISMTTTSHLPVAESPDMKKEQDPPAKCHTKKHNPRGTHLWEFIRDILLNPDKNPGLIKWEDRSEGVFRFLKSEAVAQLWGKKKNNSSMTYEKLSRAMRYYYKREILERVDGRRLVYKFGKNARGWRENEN
In short: as §1

SPI1 = SPI1 (Homo sapiens, UniProt P17947 1-270)
In short: as §1

SPIB = SPIB (Homo sapiens, UniProt Q01892 1-262)
In short: as §1

ELK3 = biological target: T6, ELK3 (Homo sapiens, UniProt P41970 1-407)
T6 sequence: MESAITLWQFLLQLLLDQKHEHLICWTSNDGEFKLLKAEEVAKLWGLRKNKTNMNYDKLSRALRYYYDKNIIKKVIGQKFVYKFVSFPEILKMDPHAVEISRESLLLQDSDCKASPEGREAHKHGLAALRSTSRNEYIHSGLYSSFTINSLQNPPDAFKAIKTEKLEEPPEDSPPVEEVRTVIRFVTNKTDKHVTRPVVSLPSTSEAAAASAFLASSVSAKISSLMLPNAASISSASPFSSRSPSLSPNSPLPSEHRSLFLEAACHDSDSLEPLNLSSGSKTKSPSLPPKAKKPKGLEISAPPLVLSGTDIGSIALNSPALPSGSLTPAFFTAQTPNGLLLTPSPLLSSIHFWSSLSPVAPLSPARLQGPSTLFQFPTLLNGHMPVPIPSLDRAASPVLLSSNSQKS
In short: as §1

Sequence of SPIB (Q01892 whole entry): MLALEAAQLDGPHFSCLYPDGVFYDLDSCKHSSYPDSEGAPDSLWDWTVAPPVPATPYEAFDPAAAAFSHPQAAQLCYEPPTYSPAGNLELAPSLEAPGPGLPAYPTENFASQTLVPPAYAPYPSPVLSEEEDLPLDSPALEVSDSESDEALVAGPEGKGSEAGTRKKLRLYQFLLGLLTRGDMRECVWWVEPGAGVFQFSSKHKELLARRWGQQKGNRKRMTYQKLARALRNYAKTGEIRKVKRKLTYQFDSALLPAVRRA
Sequence of ELF1 (P32519 whole entry): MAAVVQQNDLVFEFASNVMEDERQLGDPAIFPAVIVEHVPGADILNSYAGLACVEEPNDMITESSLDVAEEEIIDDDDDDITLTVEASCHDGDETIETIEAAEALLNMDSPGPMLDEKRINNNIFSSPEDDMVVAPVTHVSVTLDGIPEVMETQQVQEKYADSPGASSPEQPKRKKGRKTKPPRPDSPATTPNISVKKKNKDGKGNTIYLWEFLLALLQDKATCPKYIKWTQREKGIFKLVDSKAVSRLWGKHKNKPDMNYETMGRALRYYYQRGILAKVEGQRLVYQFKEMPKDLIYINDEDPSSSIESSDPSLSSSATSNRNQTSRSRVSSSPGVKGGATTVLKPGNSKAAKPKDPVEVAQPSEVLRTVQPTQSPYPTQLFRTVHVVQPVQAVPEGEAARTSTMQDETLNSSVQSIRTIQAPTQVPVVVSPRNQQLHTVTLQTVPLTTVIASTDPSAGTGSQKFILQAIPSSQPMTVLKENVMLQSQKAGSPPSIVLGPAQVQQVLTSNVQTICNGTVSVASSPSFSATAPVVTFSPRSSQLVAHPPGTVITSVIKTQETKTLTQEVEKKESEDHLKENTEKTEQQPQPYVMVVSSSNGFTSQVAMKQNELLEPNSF

Row | Sequence | binding signal (FLI1) | binding signal (ELK1) | binding signal (GABPA) | binding signal (ERG) | binding signal (ELF1) | binding signal (EHF) | binding signal (SPI1) | binding signal (SPIB) | binding signal (ELK3)
1 | CCACGA | 1.18 fold enrichment (6-mer frequency, TF over GST control) | 1.17 fold enrichment (6-mer frequency, TF over GST control) | 1.19 fold enrichment (6-mer frequency, TF over GST control) | 1.12 fold enrichment (6-mer frequency, TF over GST control) | 1.1 fold enrichment (6-mer frequency, TF over GST control) | 1.23 fold enrichment (6-mer frequency, TF over GST control) | 1.12 fold enrichment (6-mer frequency, TF over GST control) | 1.06 fold enrichment (6-mer frequency, TF over GST control) | 1.16 fold enrichment (6-mer frequency, TF over GST control)
2 | ACACTG | 1.08 fold enrichment (6-mer frequency, TF over GST control) | 1.13 fold enrichment (6-mer frequency, TF over GST control) | 1.13 fold enrichment (6-mer frequency, TF over GST control) | 1.07 fold enrichment (6-mer frequency, TF over GST control) | 1.09 fold enrichment (6-mer frequency, TF over GST control) | 1.11 fold enrichment (6-mer frequency, TF over GST control) | 1.07 fold enrichment (6-mer frequency, TF over GST control) | 1.04 fold enrichment (6-mer frequency, TF over GST control) | 1.04 fold enrichment (6-mer frequency, TF over GST control)
3 | GCAAAA | 1.04 fold enrichment (6-mer frequency, TF over GST control) | 1.08 fold enrichment (6-mer frequency, TF over GST control) | 1.08 fold enrichment (6-mer frequency, TF over GST control) | 1.05 fold enrichment (6-mer frequency, TF over GST control) | 1.09 fold enrichment (6-mer frequency, TF over GST control) | 1.14 fold enrichment (6-mer frequency, TF over GST control) | 1.16 fold enrichment (6-mer frequency, TF over GST control) | 1.13 fold enrichment (6-mer frequency, TF over GST control) | 1.15 fold enrichment (6-mer frequency, TF over GST control)
4 | CCCACC | 1.17 fold enrichment (6-mer frequency, TF over GST control) | 1.26 fold enrichment (6-mer frequency, TF over GST control) | 1.11 fold enrichment (6-mer frequency, TF over GST control) | 1.15 fold enrichment (6-mer frequency, TF over GST control) | 1.15 fold enrichment (6-mer frequency, TF over GST control) | 1.2 fold enrichment (6-mer frequency, TF over GST control) | 1.18 fold enrichment (6-mer frequency, TF over GST control) | 1.13 fold enrichment (6-mer frequency, TF over GST control) | 1.16 fold enrichment (6-mer frequency, TF over GST control)
5 | AATTTG | 1.35 fold enrichment (6-mer frequency, TF over GST control) | 1.22 fold enrichment (6-mer frequency, TF over GST control) | 1.33 fold enrichment (6-mer frequency, TF over GST control) | 1.26 fold enrichment (6-mer frequency, TF over GST control) | 1.26 fold enrichment (6-mer frequency, TF over GST control) | 1.23 fold enrichment (6-mer frequency, TF over GST control) | 1.33 fold enrichment (6-mer frequency, TF over GST control) | 1.34 fold enrichment (6-mer frequency, TF over GST control) | 1.12 fold enrichment (6-mer frequency, TF over GST control)
6 | CGGTTT | 1.26 fold enrichment (6-mer frequency, TF over GST control) | 1.18 fold enrichment (6-mer frequency, TF over GST control) | 1.25 fold enrichment (6-mer frequency, TF over GST control) | 1.33 fold enrichment (6-mer frequency, TF over GST control) | 1.26 fold enrichment (6-mer frequency, TF over GST control) | 1.27 fold enrichment (6-mer frequency, TF over GST control) | 1.44 fold enrichment (6-mer frequency, TF over GST control) | 1.23 fold enrichment (6-mer frequency, TF over GST control) | 1.25 fold enrichment (6-mer frequency, TF over GST control)
7 | ATTCCA | 1.17 fold enrichment (6-mer frequency, TF over GST control) | 1.1 fold enrichment (6-mer frequency, TF over GST control) | 1.16 fold enrichment (6-mer frequency, TF over GST control) | 1.14 fold enrichment (6-mer frequency, TF over GST control) | 1.22 fold enrichment (6-mer frequency, TF over GST control) | 1.13 fold enrichment (6-mer frequency, TF over GST control) | 1.16 fold enrichment (6-mer frequency, TF over GST control) | 1.1 fold enrichment (6-mer frequency, TF over GST control) | 1.25 fold enrichment (6-mer frequency, TF over GST control)
8 | GCTGCT | 1.32 fold enrichment (6-mer frequency, TF over GST control) | 1.24 fold enrichment (6-mer frequency, TF over GST control) | 1.24 fold enrichment (6-mer frequency, TF over GST control) | 1.29 fold enrichment (6-mer frequency, TF over GST control) | 1.41 fold enrichment (6-mer frequency, TF over GST control) | 1.34 fold enrichment (6-mer frequency, TF over GST control) | 1.19 fold enrichment (6-mer frequency, TF over GST control) | 1.29 fold enrichment (6-mer frequency, TF over GST control) | 1.27 fold enrichment (6-mer frequency, TF over GST control)
